From article PMC11995724, “Antibiotic target discovery by integrated phenotypic and activity-based profiling of electrophilic fragments” (Cell chemical biology, 2025)
The campaign covered roughly 3,200 compounds. About 110 (3.4%) showed an effect of 50% or more. The list comes from a sample in which strong results are over-represented; it also holds similar structures and randomly drawn compounds.

These compounds were tested on T1, V. cholerae SAD30. Conditions: relative growth, OD600, LB; 25 µM; inhibitor.
T1 construct: SAD30
Design: species or system S. aureus MSSA476 (TSB) or V. cholerae SAD30 (LB); 384-well bacterial growth screen at 25 uM, OD600 relative to DMSO control

Going from `O=C(CCl)Nc1cc2c(cc1[N+](=O)[O-])OCCCO2` [4-O05, 2-chloro-N-(8-nitro-3,4-dihydro-2H-1,5-benzodioxepin-7-yl)acetamide] to `CCOc1ccc2nc(NC(=O)CCl)sc2c1` [4-L10, 2-chloro-N-(6-ethoxy-1,3-benzothiazol-2-yl)acetamide], the “% of control remaining” value falls from 108.001% to 94.3714%.

First: O=C(CCl)c1ccc(C(F)(F)F)cc1 [10-B10, 2-chloro-1-[4-(trifluoromethyl)phenyl]ethan-1-one]
Second: Cl.O=C(CCl)c1ccncc1 [10-M09, 2-chloro-1-(pyridin-4-yl)ethan-1-one hydrochloride]
The “% of control remaining” value of the first is higher: 79.174% for the first, -0.1559% for the second.

Compared with `O=C(CCl)c1c[nH]c2ccncc12` [10-K05, 2-chloro-1-{1H-pyrrolo[3,2-c]pyridin-3-yl}ethan-1-one], `Cl.O=C(CCl)c1ccncc1F` [10-I09, 2-chloro-1-(3-fluoropyridin-4-yl)ethan-1-one hydrochloride] is lower in “% of control remaining” value: 101.305% for the first, 0% for the second.

Compared with `O=C(CCl)c1ccoc1` [10-O09, 2-chloro-1-(furan-3-yl)ethan-1-one], `Cc1cc(C(=O)CCl)c(C)n1-c1ccon1` [10-F06, 2-chloro-1-[2,5-dimethyl-1-(1,2-oxazol-3-yl)-1H-pyrrol-3-yl]ethan-1-one] is lower in “% of control remaining” value: 123.281% for the first, 37.8726% for the second.

Compared with `O=C(CCl)NCC(F)(F)c1cccnc1` [6-C21, 2-chloro-N-[2,2-difluoro-2-(pyridin-3-yl)ethyl]acetamide], `O=C(CCl)NCCSc1ccccc1` [4-G21, 2-chloro-N-[2-(phenylsulfanyl)ethyl]acetamide] is higher in “% of control remaining” value: 97.8292% for the first, 113.522% for the second.

First: COc1ccc(C=C(C#N)C(=O)Nc2c(C)cccc2C)cc1OC [8-A17, 2-cyano-3-(3,4-dimethoxyphenyl)-N-(2,6-dimethylphenyl)prop-2-enamide]
Second: COc1ccc(C=C(C#N)C(=O)Nc2cccc(C)c2)cc1 [8-M03, 2-cyano-3-(4-methoxyphenyl)-N-(3-methylphenyl)prop-2-enamide]
The “% of control remaining” value of the first is higher: 86.6757% for the first, 85.4521% for the second.

Going from `Cc1n[nH]c(C)c1C=C(C#N)C(=O)Nc1cc(Cl)cc(Cl)c1` [8-M08, 2-cyano-N-(3,5-dichlorophenyl)-3-(3,5-dimethyl-1H-pyrazol-4-yl)prop-2-enamide] to `COc1ccc(NC(=O)C(C#N)=Cc2cnc3c(C)cccn23)cc1` [9-L03, 2-cyano-N-(4-methoxyphenyl)-3-{8-methylimidazo[1,2-a]pyridin-3-yl}prop-2-enamide], the “% of control remaining” value rises from 68.3209% to 95.7852%.

First: C=CC(=O)N1CCC(C(=O)NCCc2c(C)n[nH]c2C)CC1 [2-D04, N-[2-(3,5-dimethyl-1H-pyrazol-4-yl)ethyl]-1-(prop-2-enoyl)piperidine-4-carboxamide]
Second: Cc1noc(C)c1COC1CCN(C(=O)C(C)Cl)C1 (centres unmarked) [7-O14, 2-chloro-1-{3-[(3,5-dimethyl-1,2-oxazol-4-yl)methoxy]pyrrolidin-1-yl}propan-1-one]
The “% of control remaining” value of the first is higher: 106.099% for the first, 78.3744% for the second.

First: CC(Cl)C(=O)N1CCN(S(=O)(=O)c2ccccc2)CC1 (centres unmarked) [6-B12, 1-[4-(benzenesulfonyl)piperazin-1-yl]-2-chloropropan-1-one]
Second: CC(Cl)C(=O)N1CCN(c2cc(-c3ccccc3F)n[nH]2)CC1 (centres unmarked) [6-N20, 2-chloro-1-{4-[3-(2-fluorophenyl)-1H-pyrazol-5-yl]piperazin-1-yl}propan-1-one]
The “% of control remaining” value of the first is higher: 88.4254% for the first, 84.7853% for the second.

Going from `CCc1cccc2c(C(=O)CCl)c[nH]c12` [10-C12, 2-chloro-1-(7-ethyl-1H-indol-3-yl)ethan-1-one] to `Cc1cccc2[nH]cc(C(=O)CCl)c12` [10-H09, 2-chloro-1-(4-methyl-1H-indol-3-yl)ethan-1-one], the “% of control remaining” value rises from 24.3133% to 100.526%.

Going from `CCc1cccc(CC)c1NC(=O)CCl` [4-F10, 2-chloro-N-(2,6-diethylphenyl)acetamide] to `CN(c1ccccc1)S(=O)(=O)c1cccc(NC(=O)CCl)c1` [4-H04, 2-chloro-N-{3-[methyl(phenyl)sulfamoyl]phenyl}acetamide], the “% of control remaining” value rises from 103.86% to 111.106%.

First: Cc1ccccc1-n1c(C)cc(C(=O)CCl)c1C [10-H20, 2-chloro-1-[2,5-dimethyl-1-(2-methylphenyl)-1H-pyrrol-3-yl]ethan-1-one]
Second: Cc1cc(C(=O)CCl)c(C)n1-c1ccccc1 [10-L20, 2-chloro-1-(2,5-dimethyl-1-phenyl-1H-pyrrol-3-yl)ethan-1-one]
The “% of control remaining” value of the first is lower: 100.526% for the first, 100.682% for the second.

Compared with `Cc1cc(C(=O)CCl)c(C)n1-c1ccccn1` [10-C16, 2-chloro-1-[2,5-dimethyl-1-(pyridin-2-yl)-1H-pyrrol-3-yl]ethan-1-one], `Cc1cc(-n2c(C)cc(C(=O)CCl)c2C)no1` [10-C18, 2-chloro-1-[2,5-dimethyl-1-(5-methyl-1,2-oxazol-3-yl)-1H-pyrrol-3-yl]ethan-1-one] is higher in “% of control remaining” value: 41.1455% for the first, 106.137% for the second.

Compared with `Cc1cc(C)cc(-n2c(C)cc(C(=O)CCl)c2C)c1` [10-E04, 2-chloro-1-[1-(3,5-dimethylphenyl)-2,5-dimethyl-1H-pyrrol-3-yl]ethan-1-one], `Cc1ccc(S(=O)(=O)NC2CN(C(=O)CCl)C2)cc1` [5-E07, N-[1-(2-chloroacetyl)azetidin-3-yl]-4-methylbenzene-1-sulfonamide] is higher in “% of control remaining” value: 92.1099% for the first, 95.6604% for the second.

Going from `C[C@H](NC(=O)CCl)C(=O)N1CCCCC1` [7-L14, 2-chloro-N-[(2S)-1-oxo-1-(piperidin-1-yl)propan-2-yl]acetamide] to `O=C(CCc1ccccc1)NC1CCN(C(=O)CCl)CC1` [5-L08, N-[1-(2-chloroacetyl)piperidin-4-yl]-3-phenylpropanamide], the “% of control remaining” value rises from 80.489% to 100.704%.

Compared with `C=CC(=O)NCCc1nc(C)cs1` [2-D05, N-[2-(4-methyl-1,3-thiazol-2-yl)ethyl]prop-2-enamide], `C=CC(=O)NCCc1csc(C)n1` [1-D13, N-[2-(2-methyl-1,3-thiazol-4-yl)ethyl]prop-2-enamide] is lower in “% of control remaining” value: 94.8278% for the first, 86.9955% for the second.

First: C=CC(=O)NCC(=O)c1scc(C)c1Cl [1-D16, N-[2-(3-chloro-4-methylthiophen-2-yl)-2-oxoethyl]prop-2-enamide]
Second: C=CC(=O)N(C)CC(=O)NCc1c(O)nnc(C)c1C [2-I20, N-({[(3-hydroxy-5,6-dimethylpyridazin-4-yl)methyl]carbamoyl}methyl)-N-methylprop-2-enamide]
The “% of control remaining” value of the first is lower: 44.1609% for the first, 95.9085% for the second.

Going from `COc1ccc(NC(=O)c2ccccc2NC(=O)CCl)cc1` [4-L05, 2-(2-chloroacetamido)-N-(4-methoxyphenyl)benzamide] to `O=C(CCl)Nc1ccc(SC(F)F)cc1` [4-B10, 2-chloro-N-{4-[(difluoromethyl)sulfanyl]phenyl}acetamide], the “% of control remaining” value falls from 109.209% to 104.205%.

Going from `CN1c2ccccc2C(NC(=O)CCl)CS1(=O)=O` (centres unmarked) [7-L04, 2-chloro-N-(1-methyl-2,2-dioxo-3,4-dihydro-1H-2lambda6,1-benzothiazin-4-yl)acetamide] to `CC(Cl)C(=O)N(C)Cc1ccccc1` (centres unmarked) [6-I13, N-benzyl-2-chloro-N-methylpropanamide], the “% of control remaining” value falls from 88.9476% to 78.87%.

First: O=C1C=CC(=O)N1c1ccc(F)c(Cl)c1 [10-D15, 1-(3-chloro-4-fluorophenyl)-2,5-dihydro-1H-pyrrole-2,5-dione]
Second: O=C1C=CC(=O)N1c1ccc(F)cc1 [10-M10, 1-(4-fluorophenyl)-2,5-dihydro-1H-pyrrole-2,5-dione]
The “% of control remaining” value of the first is higher: 25.716% for the first, 16.8323% for the second.

Compared with `N#Cc1ccc(N2C(=O)C=CC2=O)cc1` [10-B09, 4-(2,5-dioxo-2,5-dihydro-1H-pyrrol-1-yl)benzonitrile], `O=C1C=CC(=O)N1c1ccc(SC(F)F)cc1` [10-A18, 1-{4-[(difluoromethyl)sulfanyl]phenyl}-2,5-dihydro-1H-pyrrole-2,5-dione] is higher in “% of control remaining” value: 24.9367% for the first, 28.9889% for the second.

Going from `N#CC(=Cc1ccc(C#N)cc1)C(=O)N1CCCC1` [9-P21, 4-[2-cyano-2-(pyrrolidine-1-carbonyl)eth-1-en-1-yl]benzonitrile] to `CN1C=C(C(F)(F)F)C=CC1=C(C#N)C(=O)Nc1ccccc1F` [8-H20, 2-cyano-N-(2-fluorophenyl)-2-[1-methyl-5-(trifluoromethyl)-1,2-dihydropyridin-2-ylidene]acetamide], the “% of control remaining” value falls from 93.8817% to 66.9613%.

Going from `CC(Cl)C(=O)Nc1ccc(F)c(Cl)c1` (centres unmarked) [4-A04, 2-chloro-N-(3-chloro-4-fluorophenyl)propanamide] to `CC(Cl)C(=O)Nc1ccc(SC(F)F)cc1` (centres unmarked) [4-L09, 2-chloro-N-{4-[(difluoromethyl)sulfanyl]phenyl}propanamide], the “% of control remaining” value falls from 99.7196% to 88.1604%.

For `O=C1C=CC(=O)N1c1cnccn1` [10-P07, 1-(pyrazin-2-yl)-2,5-dihydro-1H-pyrrole-2,5-dione], the “% of control remaining” value was 97.4089%.
